# In PubChem BioAssay (EPA / NIEHS):
# “And” between values parts separate entries of the source, which are not always exact repeats. Equal values may be shown once. Records with an inconclusive call do not appear. The source holds several records for some structures; these can differ, active in one and inactive in another. The source made the active and inactive calls. The calls were made as follows: active = hit-call score of the fitted dose curve at least 0.9, where 1 is the maximum; inconclusive = response in the unintended direction; inactive = score below 0.9.
# Key:
# [1] = target: Cellular tumor antigen p53 (Homo sapiens) (UniProt P04637); experiment: TOX21_p53_BLA_p2_ratio: Tox21 HCT-116 p53 Agonism Beta-lactamase Assay, Ratio, Phase 2 (AID 2283592)
# Outline: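 DMSO-normalized, positive-direction endpoint derived from the 460 nm/530 nm FRET ratio in HCT116 p53 beta-lactamase reporter cells exposed 16 h at 37C and loaded with CCF4-AM for 2 h.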
# [2] = TOX21_p53_BLA_p3_viability: Viability Assessment in the Tox21 HCT-116 p53 Agonism Beta-lactamase Assay, Phase 3 (AID 2283593);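 also: cells exposed to compound for 16 h before reading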
# Outline: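 HCT116 cells, 4000/well, dosed 5 h after plating by pin transfer (217-fold dilution from DMSO stock) and incubated 16 h at 37C, 5% CO2. Viability read as ATP luminescence with CellTiter-Glo after 30 min at room temperature.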
# [3] = target: Cellular tumor antigen p53 (Homo sapiens) (UniProt P04637); experiment: TOX21_p53_BLA_p3_ratio: Tox21 HCT-116 p53 Agonism Beta-lactamase Assay, Ratio, Phase 3 (AID 2283596)
# Outline: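 Cells were seeded at 4000/well, rested 5 h at 37C, then dosed with DMSO compound solutions (217-fold dilution) for 16 h. CCF4-AM substrate was loaded for 2 h at room temperature, and the 460/530 nm emission ratio was fitted for gain of signal versus DMSO.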
# [4] = TOX21_p53_BLA_p4_viability: Viability Assessment in the Tox21 HCT-116 p53 Agonism Beta-lactamase Assay, Phase 4 (AID 2283597);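 also: hits lower the luminescence signal meaning cytotoxicity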
# Outline: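 In this multiplexed secondary endpoint, HCT116 cells (4000 per well, compound at 5 h, 16 h treatment) received CellTiter-Glo after the beta-lactamase read. Luminescence after 30 min RT reflects ATP, and falling signal marks cytotoxicity.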
# [5] = target: Cellular tumor antigen p53 (Homo sapiens) (UniProt P04637); experiment: TOX21_p53_BLA_p5_ratio: Tox21 HCT-116 p53 Agonism Beta-lactamase Assay, Ratio, Phase 5 (AID 2283599)
# Outline: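 HCT-116 p53-bla cells (4000/well) plated 5 h, dosed with compound (217-fold DMSO dilution) for 16 h at 37 C; CCF4-AM substrate 2 h at room temperature. Activity is the 460/530 nm emission ratio (405 nm excitation), fitted in gain-of-signal direction versus DMSO.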
# [6] = target: Cellular tumor antigen p53 (Homo sapiens) (UniProt P04637); experiment: TOX21_p53_BLA_p4_ratio: Tox21 HCT-116 p53 Agonism Beta-lactamase Assay, Ratio, Phase 4 (AID 2283601)
# Outline: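 HCT-116 p53 beta-lactamase reporter cells (4000/well) preincubated 5 h, then compound (217-fold dilution of DMSO stock) for 16 h at 37C. CCF4-AM substrate added 2 h at room temperature; 460/530 nm emission ratio fitted upward versus DMSO.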
# [7] = TOX21_p53_BLA_p5_viability: Viability Assessment in the Tox21 HCT-116 p53 Agonism Beta-lactamase Assay, Phase 5 (AID 2283600)
# Outline: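 Here cell health was gauged by ATP levels in wells holding 4000 cells, each treated 16 h with DMSO-delivered compounds at 217-fold dilution; reduced luminescence marked toxicity.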
# [8] = Tanguay_ZF_120hpf_MORT_legacy: (Legacy) Oregon State University Tanguay Lab 120 Hour Post-fertilization zebrafish Assay for Mortality (AID 2283633);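 as to AC50: fitted as increase in binary mortality versus DMSO negative control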
# Outline: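 Single dechorionated Tropical 5D embryos were held with test chemical (0.64% DMSO final) from 6 to 120 hpf at 28C under foil. Deaths at 24 or 120 hpf were recorded as binary calls, analysed for increase over DMSO controls.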
# [9] = Tanguay_ZF_120hpf_YSE_legacy: (Legacy) Oregon State University Tanguay Lab 120 Hour Post-fertilization zebrafish Assay for Yolk Sac Edema (AID 2283634)
# Outline: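 Single dechorionated embryos were held in sealed plates at 28C with test chemical (0.64% DMSO final) from 6 hpf until 120 hpf. Edema of the yolk sac was then recorded as a binary endpoint; non-mortality endpoints were skipped for dead embryos.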
# [10] = Tanguay_ZF_120hpf_AXIS_legacy: (Legacy) Oregon State University Tanguay Lab 120 Hour Post-fertilization zebrafish Assay for Body Axis Malformation (AID 2283635);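 as to AC50: potency for an increased fraction of larvae scored with body axis malformation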
# Outline: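 Each dechorionated embryo was exposed alone from 6 hpf, with DMSO at 0.64% (vol/vol) and trimethyltin chloride 5 uM as positive control. Axis malformation was recorded at 120 hpf unless the embryo had died.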
# Chain of Cellular tumor antigen p53 (Homo sapiens) (P04637 whole entry, looked up): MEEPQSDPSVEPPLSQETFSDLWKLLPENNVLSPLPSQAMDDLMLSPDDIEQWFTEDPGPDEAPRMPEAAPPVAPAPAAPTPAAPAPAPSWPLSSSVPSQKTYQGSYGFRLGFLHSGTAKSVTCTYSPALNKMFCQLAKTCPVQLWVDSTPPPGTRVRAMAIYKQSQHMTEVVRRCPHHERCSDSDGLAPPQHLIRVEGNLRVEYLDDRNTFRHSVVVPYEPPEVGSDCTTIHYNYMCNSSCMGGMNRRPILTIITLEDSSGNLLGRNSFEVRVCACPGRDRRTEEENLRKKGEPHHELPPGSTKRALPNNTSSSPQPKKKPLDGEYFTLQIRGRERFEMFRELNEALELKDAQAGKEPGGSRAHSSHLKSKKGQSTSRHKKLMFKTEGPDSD
smiles,measurement,setting,value
Nc1ccc(N=Nc2ccc(-c3ccc(N=Nc4c(S(=O)(=O)O)cc5cc(S(=O)(=O)O)c(N=Nc6ccccc6)c(O)c5c4N)cc3)cc2)c(N)c1,outcome,[1],inactive
same,outcome,[2],inactive
same,outcome,[3],inactive
same,outcome,[4],inactive
same,outcome,[5],inactive
same,outcome,[6],inactive
OCc1ccco1,outcome,[1],inactive
same,outcome,[2],inactive
same,outcome,[3],inactive
same,outcome,[7],inactive
same,outcome,[6],inactive
CCOC(=O)CP(=O)(OCC)OCC,outcome,[1],inactive
same,outcome,[2],inactive
same,outcome,[3],inactive
same,outcome,[6],inactive
NC(=O)CF,outcome,[1],inactive
same,outcome,[3],inactive
same,outcome,[4],inactive
O=c1[nH]c(=O)[nH]c(=O)[nH]1,outcome,[1],inactive
same,outcome,[2],inactive
same,outcome,[3],inactive
same,outcome,[4],inactive
same,outcome,[5],inactive
same,outcome,[6],inactive
same,outcome,[8],inactive
same,outcome,[9],inactive
same,outcome,[10],inactive
CC(=O)OC(c1ccccc1)C(Cl)(Cl)Cl (stereo unspecified),outcome,[1],inactive
same,outcome,[2],inactive
same,outcome,[3],inactive
same,outcome,[4],inactive
same,outcome,[5],inactive
same,outcome,[6],inactive
CN(C)P(=O)(N(C)C)N(C)C,outcome,[1],inactive
same,outcome,[3],inactive
same,outcome,[4],inactive
same,outcome,[5],inactive
same,outcome,[7],inactive
same,outcome,[6],inactive
Cl/C=C/Cl,outcome,[1],inactive
same,outcome,[2],inactive
same,outcome,[3],inactive
same,outcome,[7],inactive
same,outcome,[6],inactive
CC(=O)c1cc(C(C)(C)C)cc2c1CCC2(C)C,outcome,[1],inactive
same,outcome,[2],inactive
same,outcome,[3],inactive
same,outcome,[5],inactive
same,outcome,[7],inactive
same,outcome,[6],inactive
CCCCP(CCCC)CCCC,outcome,[1],inactive
same,outcome,[2],inactive
same,outcome,[3],inactive
same,outcome,[4],inactive
same,outcome,[7],inactive
same,outcome,[6],inactive
COc1ccc(C=O)cc1OC,outcome,[1],inactive
same,outcome,[2],inactive
same,outcome,[3],inactive
same,outcome,[5],inactive
same,outcome,[7],inactive
same,outcome,[6],inactive
Cl/C=C\C[N+]12CN3CN(CN(C3)C1)C2,outcome,[1],inactive
same,outcome,[2],inactive
same,outcome,[3],inactive
same,outcome,[5],inactive
same,outcome,[6],inactive
CCOP(=S)(OCC)SCSP(=S)(OCC)OCC,outcome,[1],inactive
same,outcome,[2],inactive
same,outcome,[4],inactive
same,outcome,[5],inactive
same,outcome,[7],inactive
same,outcome,[6],inactive
same,outcome,[8],inactive
same,outcome,[9],inactive
same,outcome,[10],inactive
Nc1ncc([N+](=O)[O-])s1,outcome,[1],inactive
same,outcome,[2],inactive
same,outcome,[3],inactive
same,outcome,[5],inactive
same,outcome,[7],inactive
same,outcome,[6],inactive
CCC(C)c1cccc(C(C)CC)c1O (stereo unspecified),outcome,[1],inactive
same,outcome,[2],inactive
same,outcome,[4],inactive
same,outcome,[5],inactive
same,outcome,[6],inactive
O=C(OC1CCCCC1)c1ccccc1C(=O)OC1CCCCC1,outcome,[1],inactive
same,outcome,[2],inactive
same,outcome,[4],inactive
same,outcome,[5],inactive
same,outcome,[7],inactive
CC(C)OC(=S)S,outcome,[1],inactive
same,outcome,[3],inactive
same,outcome,[4],inactive
same,outcome,[5],inactive
same,outcome,[7],inactive
ClC1=C(Cl)[C@]2(Cl)[C@H]3[C@H]([C@H]4C=C[C@H]3C4)[C@@]1(Cl)C2(Cl)Cl,outcome,[1],inactive
same,outcome,[2],inactive
same,outcome,[4],inactive
same,outcome,[5],inactive
same,outcome,[7],inactive
same,outcome,[6],inactive
COc1cccc(C=O)c1,outcome,[1],inactive
same,outcome,[2],inactive
same,outcome,[3],inactive
same,outcome,[5],inactive
same,outcome,[7],inactive
same,outcome,[6],inactive
CCOP(=O)(CN(CCO)CCO)OCC,outcome,[1],inactive
same,outcome,[2],inactive
same,outcome,[4],inactive
N#CN=C(N)N,outcome,[1],inactive
same,outcome,[3],inactive
same,outcome,[4],inactive
same,outcome,[5],inactive
same,outcome,[7],inactive
same,outcome,[6],inactive
CCCCC(CC)CO[N+](=O)[O-] (stereo unspecified),outcome,[1],inactive
same,outcome,[3],inactive
same,outcome,[6],inactive
N#Cc1ccccn1,outcome,[1],inactive
same,outcome,[3],inactive
same,outcome,[4],inactive
same,outcome,[5],inactive
same,outcome,[7],inactive
same,outcome,[6],inactive
COc1ccc(C(O)(c2cncnc2)C2CC2)cc1 (stereo unspecified),outcome,[3],inactive
same,outcome,[7],inactive
same,outcome,[6],inactive
O=C(Cc1ccccc1)c1ccccc1,outcome,[1],inactive
same,outcome,[3],inactive
same,outcome,[5],inactive
same,outcome,[6],inactive
NC(=O)O,outcome,[1],inactive
same,outcome,[5],inactive
same,outcome,[7],inactive
same,outcome,[6],inactive
same,outcome,[8],inactive
same,outcome,[9],inactive
COc1ccc(C=O)cc1,outcome,[1],inactive
same,outcome,[3],inactive
same,outcome,[4],inactive
same,outcome,[5],inactive
same,outcome,[6],inactive
CN(C)N=O,outcome,[2],inactive
same,outcome,[3],inactive
same,outcome,[4],inactive
same,outcome,[5],inactive
same,outcome,[7],inactive
same,outcome,[6],inactive
same,outcome,[8],inactive
same,outcome,[9],inactive
O=C(O)C(F)(F)C(F)(F)C(F)(F)C(F)(F)C(F)(F)C(F)(F)F,outcome,[2],inactive
same,outcome,[4],inactive
same,outcome,[5],inactive
same,outcome,[8],inactive
same,outcome,[9],inactive
same,outcome,[10],inactive
CCC(=O)C(CC(C)N(C)C)(c1ccccc1)c1ccccc1 (stereo unspecified),outcome,[1],inactive
same,outcome,[3],inactive
same,outcome,[5],inactive
same,outcome,[6],inactive
same,outcome,[8],inactive
same,AC50,[10],31.3 µM (active)
Nc1cccc2ccccc12,outcome,[3],inactive
same,outcome,[4],inactive
same,outcome,[5],inactive
same,outcome,[6],inactive
CC(C#N)CCC#N (stereo unspecified),outcome,[2],inactive
same,outcome,[3],inactive
same,outcome,[4],inactive
same,outcome,[5],inactive
same,outcome,[7],inactive
same,outcome,[6],inactive
P.[In],outcome,[2],inactive
same,outcome,[3],inactive
same,outcome,[4],inactive
same,outcome,[5],inactive
same,outcome,[7],inactive
same,outcome,[6],inactive
COC(=O)Cc1ccccc1,outcome,[3],inactive
same,outcome,[6],inactive
C=CC(=O)OCCCCCC(C)C,outcome,[2],inactive
same,outcome,[3],inactive
same,outcome,[4],inactive
same,outcome,[5],inactive
same,outcome,[7],inactive
same,outcome,[6],inactive
same,outcome,[8],inactive
same,outcome,[9],inactive
same,outcome,[10],inactive
CC(=O)C(Cl)C(=O)N(C)C (stereo unspecified),outcome,[1],inactive
same,outcome,[3],inactive
same,outcome,[4],inactive
same,outcome,[5],inactive
same,outcome,[7],inactive
same,outcome,[6],inactive
O=C(CCl)CCl,AC50,[2],19.3 µM (active) and 22.3 µM (active)
same,outcome,[3],inactive
same,outcome,[4],inactive
same,outcome,[5],inactive
same,outcome,[7],inactive
same,outcome,[6],inactive
COP(=S)(OC)Oc1c(Cl)cc(C)cc1Cl,outcome,[1],inactive
same,outcome,[3],inactive
same,outcome,[4],inactive
same,outcome,[5],inactive
same,outcome,[6],inactive
O=C(O)C(F)(F)C(F)(F)C(F)(F)C(F)(F)C(F)(F)C(F)(F)C(F)(F)C(F)(F)C(F)(F)C(F)(F)F,outcome,[1],inactive
same,outcome,[3],inactive
same,outcome,[5],inactive
same,outcome,[7],inactive
same,outcome,[6],inactive
same,outcome,[8],inactive
same,outcome,[9],inactive
O=P(O)(O)CN(CP(=O)(O)O)CP(=O)(O)O,outcome,[2],inactive
same,outcome,[3],inactive
same,outcome,[6],inactive
Oc1cccc2cccnc12,outcome,[2],inactive
same,outcome,[4],inactive
same,outcome,[7],inactive
same,AC50,[8],27.2 µM (active)
same,outcome,[9],inactive
same,outcome,[10],inactive
CC(C)CCCCCCOC(=O)c1ccccc1C(=O)OCCCCCCC(C)C,outcome,[1],inactive
same,outcome,[4],inactive
CCCCCCCCCCCCCCCC[n+]1ccccc1,AC50,[2],45.6 µM (active) and 81 µM (active) and 46.1 µM (active)
same,outcome,[2],inactive
same,AC50,[3],36.1 µM (active) and 53.2 µM (active)
same,outcome,[3],inactive
same,AC50,[4],66.5 µM (active) [middle of 4 runs]
same,AC50,[5],71.7 µM (active) [middle of 4 runs]
same,AC50,[7],62.7 µM (active) and 84.3 µM (active) and 80.2 µM (active)
same,outcome,[7],inactive
same,AC50,[6],67.7 µM (active) [middle of 4 runs]
CCC[CH2][Sn]([Cl])([Cl])[Cl],outcome,[1],inactive
same,outcome,[3],inactive
same,outcome,[5],inactive
same,outcome,[7],inactive
same,outcome,[6],inactive
O=C(NCO)NCO,outcome,[3],inactive
same,outcome,[4],inactive
same,outcome,[7],inactive
same,outcome,[6],inactive
ClCc1ccccn1,outcome,[1],inactive
same,outcome,[4],inactive
same,outcome,[5],inactive
same,outcome,[7],inactive
same,outcome,[6],inactive
Cc1cc(=O)[nH]o1,outcome,[1],inactive
same,outcome,[5],inactive
same,outcome,[7],inactive
CCC(=O)c1ccccc1,outcome,[1],inactive
same,outcome,[4],inactive
same,outcome,[5],inactive
same,outcome,[7],inactive
ClCc1cccnc1,outcome,[1],inactive
same,outcome,[3],inactive
same,outcome,[5],inactive
same,outcome,[7],inactive
